Inconclusive results are not listed. Active and inactive are the calls of the source. Unless noted, the call rests on the fitted dose curve; in most records, active means well fitted curve in either direction with a large enough effect (not every such curve was filed as active); inconclusive means small, poorly fitted or top-dose-only effect, or another doubt; inactive means flat fitted curve, though single readings scatter.

From PubChem BioAssay (NCATS) come the findings set out here.

Test [1] addresses Lysosomal acid glucosylceramidase (Homo sapiens) (UniProt P04062). The experiment in a line: Glucocerebrosidase-p2 (AID 348; in the data active means potency below about 10 µM; further: potency means the concentration at half of the fitted maximal effect). The settings on record: purified GBA, blue fluorogenic substrate, 40 min. A digest of the protocol:
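Compounds titrated from 0.6 nM upwards against 0.2 nM enzyme in pH 5.9 citric acid/KH2PO4, taurocholate, tween-20; blue fluorogenic substrate 80 uM, 40 min room temperature, stopped and read Ex 365/Em 440 for AC50.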

Test [2] can be described thus: AP1 Signaling Pathway (AID 357).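 Further: ME-180 reporter cells stimulated with EGF at its EC50 level; on the % scale 0 is the no-effect control and ±100 the full control effect.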 Conditions: ME-180 AP-1-bla reporter, EGF-induced, beta-lactamase ratio, 5 h; series mostly up to 17.2 µM. A digest of the protocol: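 A ratiometric CCF4 readout (405 nm excitation; 460 and 530 nm emission) quantified AP-1-driven beta-lactamase in ME-180 cells after 5 h with compound and EC50 EGF; AC50 values were derived for activators and inhibitors.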

For test [3], the target named is Cytochrome P450 1A2 (Homo sapiens) (UniProt P05177). The experiment in a line: p450-cyp1a2 (AID 410; calls by dose curve). Conditions: recombinant CYP1A2, luciferin-ME demethylation, luminescence; series mostly up to 25.6 µM. The gist of the method:
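Inhibition was calculated relative to 57 uM furafylline (full inhibition). The reaction used human CYP1A2 at 20nM with Luciferin-ME at its Km, 100uM, driven by an NADPH-regenerating system for 60 min at room temperature.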

The nature of test [4]: NFAT Signaling Pathway (AID 444).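 Further: carbachol stimulus at about its EC50 of 1 µM final; on the % scale 0 is the no-effect control and ±100 the full control effect.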 Conditions: Jurkat NFAT-bla M1, carbachol, beta-lactamase ratio, 5 h; at 7.69 µM (top of the series). A digest of the protocol:
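Jurkat cells with NFAT-driven β-lactamase reporter and co-expressed M1 receptor, stimulated with carbachol (final 1 uM, ~EC50), compound titration, 5 h at 37 °C. CCF4 loaded 1 h at RT; 460/530 nm ratio gave %activity and AC50.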

Test [5] is described as follows: Stat Signaling Pathway (AID 446).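 Further: ME-180 cervical cancer cells given 40 pM IL-6 alongside compound; SIE-controlled beta-lactamase reporter measured as 460/530 nm FRET emission ratio; on the % scale 0 is the no-effect control and ±100 the full control effect.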 The settings on record: ME-180 SIE beta-lactamase reporter, IL-6 stimulated, 5 h; series mostly up to 17.2 µM. A digest of the protocol:
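Reporter line: ME-180 cervical carcinoma, SIE-beta-lactamase. Treatment: compound with 40 pM IL-6, 5 hrs, 37 C, in low-serum OPTI-MEM with 10 mM HEPES pH 7.3. Detection: 460/530 nm fluorescence.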

Test [6] concerns the target Glucocorticoid receptor (Homo sapiens) (UniProt P04150). The experiment in a line: GR-EFC Redistribution (AID 451; calls by dose curve; further: potency means the concentration at half of the fitted maximal effect). The settings on record: CHO-K1 GR-EFC translocation, beta-gal luminescence, 2 h. The gist of the method: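 CHO-K1 cells expressing nuclear EA and GR-ED fragments of b-gal; compounds titrated up to 46 uM final, 2 h at 37 C. GR nuclear translocation read as complemented b-gal luminescence after 1 h RT detection.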

The target in test [7] is Mitogen-activated protein kinase 10 (Mus musculus) (UniProt Q61831). In words: JNK3 AlphaScreen Assay (AID 530).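 Further: kinase came from lysate of stimulated human HepG2 cells; signal reports phosphorylation of biotinylated GST-cJun 1-79 at Ser73 with 10 µM ATP; on the % scale 0 is the no-effect control and ±100 the full control effect.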 Conditions: JNK3 lysate, c-Jun phosphorylation; series mostly up to 57.1 µM. A digest of the protocol:
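qHTS format: compounds tested as titrations against IL-1beta/TNF-alpha-activated HepG2 lysate JNK3 with biotin-GST-cJun substrate and 10 uM ATP at room temperature. Loss of anti-phospho-cJun AlphaScreen signal indicates inhibition.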
In general terms: Bead proximity is the source of the signal in Alpha formats.

Test [8] has as its target 3',5'-cyclic-AMP phosphodiesterase 4B (Homo sapiens) (UniProt Q07343). In words: qHTS Assay for Inhibitors of PDE-IV (AID 607; active means well fitted activation curve with a large enough effect in the main read-out, with a control signal flat, not every such curve was filed as active; further: % of control where 0% means no effect). The settings on record: HEK293 ACTOne CNG channel cells, membrane potential fluorescence; series mostly up to 22.9 µM. The gist of the method: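 Cell-based read-out of cAMP via a modified cyclic nucleotide-gated channel and membrane potential dye (535/590 nm) in HEK293 cells expressing PDE4 endogenously. Compounds tested up to 22.9 uM final; 100 uM RO 20-1724 reference.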

Test [9] has as its target Cytochrome P450 3A4 (Homo sapiens) (UniProt P08684). In words: qHTS Assay for Activators of Cytochrome P450 3A4 (AID 885; active means well fitted curve in the direction sought with a large enough effect; an effect the other way counts as inactive or inconclusive; further: nearly all actives have a fitted effect of over 65% in size; further: potency means the concentration at half of the fitted maximal effect). Conditions: recombinant CYP3A4, Luciferin-PPXE luminescence, 60 min; series mostly up to 57.1 µM. A digest of the protocol:
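Signal was normalized against complete inhibition by 57 uM ketoconazole. The reaction used 20nM CYP3A4 with 25uM Luciferin-PPXE, 10-min compound preincubation and a 60-min NADPH-supported step at RT.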
In general terms: Quantitative high-throughput screening tests each substance at several concentrations.

The nature of test [10]: qHTS Assay for Lipid Storage Modulators (AID 1519; calls by dose curve). The settings on record: Drosophila S3 cells, BODIPY lipid droplet/cell ratio, laser cytometry, cells loaded with oleic acid; for activity change, negative = inhibition: at 57.5 µM (top of the series). A digest of the protocol:
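Cells seeded at 5,000 per well were treated with compounds over a concentration series and loaded with oleic acid (400 uM, as added). Lipid droplet fluorescence (488 nm excitation, 500-530 nm channel) was read by laser-scanning cytometry and normalized to 20 uM Triacsin C.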

Test [11] in a line: Primary qHTS for small molecule stabilizers of the endoplasmic reticulum resident proteome: Secreted ER Calcium Modulated Protein (SERCaMP) assay (AID 1508630; active means well fitted curve in the direction sought with a large enough effect; an effect the other way counts as inactive or inconclusive; further: on the % scale 0 is the no-effect control and ±100 the full control effect). The settings on record: SH-SY5Y GLuc-SERCaMP (Gaussia luciferase released on ER calcium loss) secretion, thapsigargin, luminescence; series mostly up to 38.4 µM. The gist of the method: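 GLuc-SERCaMP-expressing SH-SY5Y cells, pretreated 16 h with compound, are challenged with thapsigargin to empty ER calcium stores; after 4 h, coelenterazine is added directly to the medium and luminescence is imaged.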

In test [12] the target is Cytochrome P450 2D6 (Homo sapiens) (UniProt P10635). In words: qHTS Assay for Inhibitors and Substrates of Cytochrome P450 2D6 (AID 891; active means well fitted curve in the direction sought with a large enough effect; an effect the other way counts as inactive or inconclusive; further: potency means the concentration at half of the fitted maximal effect; nearly all actives have a fitted effect of over 60% in size). Conditions: recombinant CYP2D6, luciferin-ME EGE luminescence; series mostly up to 57.1 µM. The gist of the method:
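Human CYP2D6 (5 nM) with 30 uM Luciferin-ME EGE (at Km) in 100 mM KPO4, compound preincubated 10 min, then NADPH regeneration system for 60 min at room temperature. Luciferin read by luminescence; normalized to 1.43 uM quinidine.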

Test [13] has as its target Cytochrome P450 3A4 (Homo sapiens) (UniProt P08684). In words: qHTS Assay for Inhibitors and Substrates of Cytochrome P450 3A4 (AID 884; active means well fitted curve in the direction sought with a large enough effect; an effect the other way counts as inactive or inconclusive; further: on the % scale 0 is the no-effect control and ±100 the full control effect; nearly all actives have a fitted effect of over 50% in size). Conditions: recombinant CYP3A4, Luciferin-PPXE luminescence; series mostly up to 57.1 µM. A digest of the protocol:
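20 nM human CYP3A4 with 25 uM Luciferin-PPXE (at KM) in 200 mM KPO4, preincubated 10 min with compound; NADPH regeneration started a 60 min RT reaction. Luciferin detected by luminescence, normalized to 57 uM ketoconazole as full inhibition.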

Test [14] deals with Ubiquitin carboxyl-terminal hydrolase 1 (Homo sapiens) (UniProt O94782). In words: Inhibitors of USP1/UAF1: Pilot qHTS (AID 504865; active means well fitted curve in the direction sought with a large enough effect; an effect the other way counts as inactive or inconclusive;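 further: rhodamine fluorescence freed from ubiquitin-rhodamine substrate followed over time; top concentration of the series differs between compounds; on the % scale 0 is the no-effect control and ±100 the full control effect; nearly all actives have a fitted effect of over 35% in size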). Conditions: purified USP1/UAF1, Ub-rhodamine cleavage fluorescence; series mostly up to 114 µM. A digest of the protocol: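 1nM USP1/UAF1 + cpd, 15 min RT; start w/ Ub-Rho 150nM final; kinetic FL 480/540 nm, 6 reads q60 s. Buffer 50mM HEPES pH 7.8, 0.5mM EDTA, 1mM TCEP, 0.01% Tween-20, 0.1 mg/ml BSA.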

Setting [15] is: measured here: cell count channel max response.
[16] abbreviates: measured here: lipid channel max response.

Sequence of Cytochrome P450 1A2 (Homo sapiens) (P05177 whole entry, looked up): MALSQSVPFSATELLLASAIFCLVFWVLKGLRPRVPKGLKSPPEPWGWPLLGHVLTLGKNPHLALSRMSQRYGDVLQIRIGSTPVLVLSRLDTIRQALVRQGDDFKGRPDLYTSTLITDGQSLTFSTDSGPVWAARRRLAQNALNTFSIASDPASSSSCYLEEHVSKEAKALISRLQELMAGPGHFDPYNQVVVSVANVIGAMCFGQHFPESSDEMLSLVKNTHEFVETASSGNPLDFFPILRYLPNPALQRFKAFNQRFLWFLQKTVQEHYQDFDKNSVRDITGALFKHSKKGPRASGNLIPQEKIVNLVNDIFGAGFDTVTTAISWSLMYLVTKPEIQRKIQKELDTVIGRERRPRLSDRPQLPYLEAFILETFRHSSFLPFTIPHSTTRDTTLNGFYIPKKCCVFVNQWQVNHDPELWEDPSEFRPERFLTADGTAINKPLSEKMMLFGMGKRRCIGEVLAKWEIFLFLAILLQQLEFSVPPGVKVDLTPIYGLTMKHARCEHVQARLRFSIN
Sequence of Glucocorticoid receptor (Homo sapiens) (P04150 whole entry, looked up, the tested form may be a part): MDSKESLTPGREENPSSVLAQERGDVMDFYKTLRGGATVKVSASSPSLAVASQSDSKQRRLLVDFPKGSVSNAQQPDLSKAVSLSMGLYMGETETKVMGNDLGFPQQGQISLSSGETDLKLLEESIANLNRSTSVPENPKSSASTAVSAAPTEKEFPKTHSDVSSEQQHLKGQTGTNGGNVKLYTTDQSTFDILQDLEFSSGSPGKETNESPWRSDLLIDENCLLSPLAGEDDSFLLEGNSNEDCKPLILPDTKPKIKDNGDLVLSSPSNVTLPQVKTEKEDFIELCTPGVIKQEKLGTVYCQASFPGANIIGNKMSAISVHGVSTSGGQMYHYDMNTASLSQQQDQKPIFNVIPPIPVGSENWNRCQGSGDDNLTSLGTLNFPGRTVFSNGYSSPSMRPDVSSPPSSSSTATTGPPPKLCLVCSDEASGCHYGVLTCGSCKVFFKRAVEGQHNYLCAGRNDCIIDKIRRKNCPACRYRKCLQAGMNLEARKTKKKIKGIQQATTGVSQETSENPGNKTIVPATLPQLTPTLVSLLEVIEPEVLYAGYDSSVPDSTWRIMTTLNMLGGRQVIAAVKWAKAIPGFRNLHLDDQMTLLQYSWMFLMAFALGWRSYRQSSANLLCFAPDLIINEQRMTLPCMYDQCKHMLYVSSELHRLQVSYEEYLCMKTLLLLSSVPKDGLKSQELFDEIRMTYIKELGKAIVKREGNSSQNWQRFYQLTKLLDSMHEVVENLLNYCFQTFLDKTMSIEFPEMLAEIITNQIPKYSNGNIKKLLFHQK
Sequence of 3',5'-cyclic-AMP phosphodiesterase 4B (Homo sapiens) (Q07343 whole entry, looked up): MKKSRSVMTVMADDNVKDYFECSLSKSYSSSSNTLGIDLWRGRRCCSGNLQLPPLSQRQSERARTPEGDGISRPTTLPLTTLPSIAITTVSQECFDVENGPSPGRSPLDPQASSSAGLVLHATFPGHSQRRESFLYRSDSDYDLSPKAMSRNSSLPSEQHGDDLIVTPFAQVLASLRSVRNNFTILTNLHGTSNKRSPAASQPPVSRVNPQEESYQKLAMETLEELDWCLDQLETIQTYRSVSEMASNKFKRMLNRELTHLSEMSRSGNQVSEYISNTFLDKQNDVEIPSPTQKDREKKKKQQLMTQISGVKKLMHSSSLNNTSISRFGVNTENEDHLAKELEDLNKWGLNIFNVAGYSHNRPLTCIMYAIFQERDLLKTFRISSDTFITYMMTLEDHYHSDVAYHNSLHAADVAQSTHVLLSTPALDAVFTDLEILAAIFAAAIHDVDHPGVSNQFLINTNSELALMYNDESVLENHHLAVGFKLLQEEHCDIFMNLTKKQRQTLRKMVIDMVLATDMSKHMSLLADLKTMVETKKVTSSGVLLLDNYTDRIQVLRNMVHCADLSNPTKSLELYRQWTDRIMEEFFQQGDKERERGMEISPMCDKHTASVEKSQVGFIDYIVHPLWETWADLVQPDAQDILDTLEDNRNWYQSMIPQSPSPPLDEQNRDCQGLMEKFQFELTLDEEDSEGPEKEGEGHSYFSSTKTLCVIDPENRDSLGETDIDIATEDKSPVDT
Sequence of Cytochrome P450 3A4 (Homo sapiens) (P08684 whole entry, looked up): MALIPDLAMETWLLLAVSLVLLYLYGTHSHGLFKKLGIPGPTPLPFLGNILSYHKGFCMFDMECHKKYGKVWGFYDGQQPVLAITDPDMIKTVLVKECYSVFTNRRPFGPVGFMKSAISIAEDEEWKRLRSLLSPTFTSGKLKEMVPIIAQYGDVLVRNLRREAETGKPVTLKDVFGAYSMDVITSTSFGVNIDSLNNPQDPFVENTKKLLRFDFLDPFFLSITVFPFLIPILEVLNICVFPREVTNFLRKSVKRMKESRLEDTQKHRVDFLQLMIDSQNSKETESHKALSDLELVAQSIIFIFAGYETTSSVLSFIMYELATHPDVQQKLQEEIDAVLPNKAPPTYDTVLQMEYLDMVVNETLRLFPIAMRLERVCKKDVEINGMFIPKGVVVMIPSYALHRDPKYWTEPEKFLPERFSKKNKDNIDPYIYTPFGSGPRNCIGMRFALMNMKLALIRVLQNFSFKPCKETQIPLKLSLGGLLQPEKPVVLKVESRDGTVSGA
Sequence of Lysosomal acid glucosylceramidase (Homo sapiens) (P04062 whole entry, looked up): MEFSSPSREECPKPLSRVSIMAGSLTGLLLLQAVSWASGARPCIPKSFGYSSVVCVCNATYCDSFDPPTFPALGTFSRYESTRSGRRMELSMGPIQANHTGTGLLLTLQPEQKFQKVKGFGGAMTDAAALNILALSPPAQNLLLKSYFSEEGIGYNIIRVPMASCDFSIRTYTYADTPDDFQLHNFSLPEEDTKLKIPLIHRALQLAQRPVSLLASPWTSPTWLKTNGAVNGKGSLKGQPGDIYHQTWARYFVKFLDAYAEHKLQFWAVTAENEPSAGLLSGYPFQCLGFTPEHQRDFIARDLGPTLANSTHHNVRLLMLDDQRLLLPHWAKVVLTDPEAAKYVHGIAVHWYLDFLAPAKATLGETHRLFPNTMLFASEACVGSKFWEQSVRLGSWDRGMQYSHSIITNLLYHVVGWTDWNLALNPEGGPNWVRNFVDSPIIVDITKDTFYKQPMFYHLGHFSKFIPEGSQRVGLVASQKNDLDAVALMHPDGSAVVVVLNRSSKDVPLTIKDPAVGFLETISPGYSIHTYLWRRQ
Sequence of Cytochrome P450 2D6 (Homo sapiens) (P10635 whole entry, looked up): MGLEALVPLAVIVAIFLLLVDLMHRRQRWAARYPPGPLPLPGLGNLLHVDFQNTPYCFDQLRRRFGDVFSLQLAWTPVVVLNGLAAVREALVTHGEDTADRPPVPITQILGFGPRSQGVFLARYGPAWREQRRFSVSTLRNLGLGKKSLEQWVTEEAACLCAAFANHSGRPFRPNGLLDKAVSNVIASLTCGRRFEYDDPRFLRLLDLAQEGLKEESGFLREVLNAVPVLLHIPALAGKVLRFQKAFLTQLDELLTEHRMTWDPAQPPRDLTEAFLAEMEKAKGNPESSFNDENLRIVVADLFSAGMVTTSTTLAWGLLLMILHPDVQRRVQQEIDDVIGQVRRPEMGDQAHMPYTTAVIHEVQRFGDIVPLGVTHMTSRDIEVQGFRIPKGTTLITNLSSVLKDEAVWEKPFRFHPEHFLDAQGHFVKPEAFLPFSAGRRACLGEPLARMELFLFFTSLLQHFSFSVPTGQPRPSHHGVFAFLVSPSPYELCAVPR
Sequence of Ubiquitin carboxyl-terminal hydrolase 1 (Homo sapiens) (O94782 whole entry, looked up): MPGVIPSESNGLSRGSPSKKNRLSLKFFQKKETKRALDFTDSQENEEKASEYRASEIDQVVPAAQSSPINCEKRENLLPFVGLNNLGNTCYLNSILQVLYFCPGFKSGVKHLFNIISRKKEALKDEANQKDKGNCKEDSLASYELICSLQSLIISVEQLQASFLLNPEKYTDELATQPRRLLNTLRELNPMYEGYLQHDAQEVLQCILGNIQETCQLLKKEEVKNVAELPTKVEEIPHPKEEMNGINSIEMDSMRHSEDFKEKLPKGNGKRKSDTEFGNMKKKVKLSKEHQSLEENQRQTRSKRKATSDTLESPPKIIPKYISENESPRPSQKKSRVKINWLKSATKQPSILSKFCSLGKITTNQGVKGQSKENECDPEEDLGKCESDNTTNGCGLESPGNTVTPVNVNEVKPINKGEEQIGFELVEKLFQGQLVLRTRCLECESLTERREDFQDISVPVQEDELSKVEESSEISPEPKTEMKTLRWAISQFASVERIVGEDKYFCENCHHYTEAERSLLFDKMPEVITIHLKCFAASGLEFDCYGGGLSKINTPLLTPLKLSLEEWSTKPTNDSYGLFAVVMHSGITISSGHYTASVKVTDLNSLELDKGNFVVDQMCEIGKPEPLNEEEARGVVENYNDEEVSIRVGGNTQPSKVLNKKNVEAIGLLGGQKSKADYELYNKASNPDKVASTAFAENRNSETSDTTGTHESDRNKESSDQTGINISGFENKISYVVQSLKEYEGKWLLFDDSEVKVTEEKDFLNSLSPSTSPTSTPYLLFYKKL

For the compound `CN1CC[C@@]2(CCCN(C(=O)Oc3ccccc3)C2)C1`, the Potency in test [1] was > 11.4 µM (inactive); in test [6], > 46 µM (inactive). Besides, the result in test [2], in test [5], in test [7] and in test [11] was inactive. Besides, the Potency entry in test [3], in test [8] and in test [9] was “inactive” throughout. Moreover, the activity change, negative = inhibition in test [4] is 0.664% (inactive); in [10], 2.41% (inactive). Also, the values for the max response in [10] (setting [15]) and in [10] (setting [16]) were 16.8% and 22%, respectively.

Turning to `O=C(c1ccncc1)N1CCC2(CC1)CN(Cc1ccccc1)C2`, the Potency is > 11.4 µM (inactive) in test [1], > 46 µM (inactive) in test [6] and 6.31 µM (active) in test [12]. The outcome in [2], in test [7] and in test [11] was inactive. Besides, the Potency entry in test [3], in test [8] and in [9] was “inactive” throughout. In addition, the activity change, negative = inhibition in test [10] is -1.45% (inactive). The results for the max response in test [10] (setting [15]) and in test [10] (setting [16]) were -4.26% and -4.05%, respectively.

`O=C(Oc1ccccc1)N1CCC2(CC1)CN(C(c1ccccc1)c1ccccc1)C2`: the Potency in test [1] is > 11.4 µM (inactive); in [9], 6.31 µM (active); in [12], 7.94 µM (active). The outcome in [2], in [5], in test [7] and in test [11] was inactive. The Potency result in test [3] and in test [8] was “inactive” each time. Besides, the activity change, negative = inhibition is -29.6% (inactive) in [4] and -5.67% (inactive) in test [10]. The max response in [10] (setting [15]) is -3.18%; in test [10] (setting [16]) it was -5.43%.

With `c1ccc(N2CC[C@@]3(CCCNC3)C2)nc1`, the values for the Potency in [1] and in test [6] were > 11.4 µM (inactive) and > 46 µM (inactive), respectively. In addition, the result in [2], in test [5], in [7] and in [11] was inactive. Further, the Potency result in test [3], in test [8] and in test [9] was “inactive” each time. For the same compound, in [10], the activity change, negative = inhibition was 2.13% (inactive). For the same compound, the max response in [10] (setting [15]) is 12.4%; in test [10] (setting [16]), 16.2%.

`c1ccc(CN2CCC3(CCNCC3)CC2)cc1`: the Potency in test [1] was > 11.4 µM (inactive); in test [6] it was > 46 µM (inactive). For the same compound, the outcome in test [2], in test [5], in [7] and in test [11] was inactive. The Potency entry in test [3] and in test [8] was “inactive” in each case. Further, in [10], the activity change, negative = inhibition was 1.99% (inactive). For the same compound, the results for the max response in [10] (setting [15]) and in test [10] (setting [16]) were 22.2% and 27.4%, respectively.

In the case of `O=C(Oc1ccccc1)N1CCC2(CCN(Cc3ccccc3)CC2)CC1`, the Potency in [1] is > 11.4 µM (inactive); in [6] it was > 46 µM (inactive). Further, the result in test [2], in test [5], in test [7] and in [11] was inactive. The Potency result in test [3], in test [8] and in test [13] was “inactive” each time. For the same compound, the activity change, negative = inhibition in test [10] was 2.23% (inactive). Further, the max response in [10] (setting [15]) stood at 2.36%; in test [10] (setting [16]), 6.48%.

On to `COc1c2c(cc3c1OCO3)CC[N+](C)=C2`, for which the Potency entry in test [13] and in test [14] was “inactive” throughout. Further, the activity change, negative = inhibition in test [10] is 10.8% (inactive). In addition, the max response came out at 8.04% in test [10] (setting [15]) and 18.3% in test [10] (setting [16]). The result in test [11] was inactive.
